Shown are actives, neighbours in structure and some others; about 4.9% of the full set was active somewhere.
CSC inhib – blocks cancer stem cells; 300,000 tested, 1.1% active; cancer stem cell-like cells viability, luminescence; inhibition, % at 7.5 µM; in the data active means inhibition above about 75%; inconclusive means no clear call, values can overlap the other calls; tested in HMLE shEcad cells
Mdm2 MdmX PPI – disrupts the human Mdm2-MdmX interaction | O15151+Q00987 | SaOS-2 split-luciferase Mdm2/MdmX complementation, luminescence | inhibition, % at 8 µM | 330,000 tested, 3% active;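 active means inhibition of at least 50% at 8 µM in the primary screen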
PP5 primary – inhibitors of human protein phosphatase 5 (PP5). purified PP5c, OMFP substrate fluorescence. inhibition, % at 6.7 µM. 320,000 tested, 0.18% active;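 active means inhibition above the campaign's mean inhibition across all tested compounds plus 3 SD, cut at about 9.5% in these data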
PP1 inh – counter-screen for PP5 inhibitors: inhibitors of human PP1-alpha. purified PP1alpha, OMFP fluorescence. 320,000 tested, 0.9% active. AID 2235. inhibition, % at 6.7 µM. P62136;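 active means inhibition above the mean inhibition of all tested compounds plus 3 SD, computed separately for each screening campaign, cut at about 15% in these data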
Calb FLC – C. albicans growth modulation with fluconazole | 300,000 tested, 0.57% active | C. albicans CaCi-2 (fluconazole-resistant clinical isolate) + fluconazole, Alamar Blue growth, 48 h | growth inhibition, % (concentration not given with the values);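 active means growth inhibition above about 58% in most replicates, limit read from the data, passing the limit was not always enough; inconclusive means exactly half the replicates above a set limit; inactive means most replicates below a set limit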;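 further: all wells also contain fluconazole at 8 µg/ml as a sub-toxic cotreatment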
Beta cell apopt – beta cell apoptosis inhibition; INS-1E cytokine-induced death, ATP luminescence, 48 h; percent of positive-control rescue, neutral wells zero; protection from apoptosis, % (test concentration not listed); 300,000 tested, 0.8% active; AID 435005;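 active means Every replicate reaches about 75%, or at least half do and their mean reaches it too, limit read from the data; inconclusive means At least half of replicates reach the limit but their mean does not; inactive means Under half of replicates reach the limit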;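 further: higher means more ATP so stronger rescue from cytokine killing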
Mdm2-MdmX conf – confirmation of human Mdm2/MdmX interaction inhibitors; shares compounds with Mdm2 MdmX PPI; Mdm2-MdmX binding, luminescent assay; 10,000 tested, 55% active; inhibition, % at 8 µM; in the data active means inhibition above about 40%
Full FLuc ctr – counter-screen for Mdm2/MdmX inhibitors: full-length luciferase | inhibition, % at 8 µM | SaOS-2 full-length luciferase counterscreen, luminescence | shares compounds with Mdm2 MdmX PPI | 6,200 tested, 77% active;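 active means mean inhibition at 8 µM reaching about 37%, which flags the compound as non-specific, limit read from the data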;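 further: p53-null SaOS-2 cells with luciferase driven by a doxycycline-inducible promoter; compound on cells about two nights before reading with doxycycline added after day one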
Of the large screens only hits and unclear results are named; the others gave an inactive call (follow-up assays come after a bar, where shown).

O=C(NNC(=O)c1cc(-c2ccc(Cl)cc2Cl)nc2ccccc12)Nc1ccccc1	Mdm2 MdmX PPI 63.9 | Mdm2-MdmX conf inactive
CCN(c1ccccc1)S(=O)(=O)c1ccc(C(=O)Nc2cccc(C)n2)cc1	none (no result: Calb FLC)
COc1cccc2c1Oc1ncccc1N(C(=O)CCC(=O)NCc1cccc(C)c1)C2	none
CC(C)CCN1CCN(Cc2ccc(C#CCCO)cc2)CC1CCO (stereo not drawn)	none
Cc1ccc(C)c(Nc2nc3c(S(=O)(=O)c4ccccc4)nnn3c3ccccc23)c1	none
Cc1ccc(OCc2nnc(SCC(=O)Nc3nccs3)n2-c2ccccc2)cc1C	Mdm2 MdmX PPI 55 | Mdm2-MdmX conf inactive
Cc1cc(NC(=O)COC(=O)CCNS(=O)(=O)c2c(Cl)cccc2Cl)no1	none
O=C1C=C(/C=C/C2C=CC=CC2)C[C@@H](c2ccc(Cl)cc2)C1 (stereo partly drawn)	none (no result: Calb FLC)
O=C(O)c1ccccc1NC(=O)C(c1ccccc1)c1ccccc1	none (no result: Beta cell apopt)
CCCc1cc(=O)n2[nH]cc(-c3ccc(Cl)cc3)c2n1	CSC inhib 94.9, Mdm2 MdmX PPI 55.1, Beta cell apopt 79.9 (no result: PP5 primary, PP1 inh) | Mdm2-MdmX conf 53.1 | Full FLuc ctr inactive
Cc1[nH]c2ccc(C(=O)N3CCCC3)cc2c1C	none
NC(=O)c1ccccc1NC(=O)CC12CC3CC(CC(Br)(C3)C1)C2	none
O=S(=O)(c1ccc(Cl)cc1)c1snnc1-c1ccccc1	CSC inhib 107.9, Mdm2 MdmX PPI 98.3 | Mdm2-MdmX conf 79.5 | Full FLuc ctr 55.9
c1ccc2c(Nc3nc(-c4ccncc4)nc4ccccc34)cccc2c1	CSC inhib inconclusive, Mdm2 MdmX PPI 62.3 | Mdm2-MdmX conf 59.3 | Full FLuc ctr 71.7
Cc1cc(OCC(=O)N2CCC(C(=O)O)CC2)c2c(C)c(C)c(=O)oc2c1	none
O=C(Nc1ccc(Cl)c(Cl)c1)Nc1nnc(CC2=CCCCC2)s1	Mdm2 MdmX PPI 89, Beta cell apopt 84 | Mdm2-MdmX conf inactive
CCCCn1c(N)c(N(Cc2ccccc2OC)C(=O)c2cc(CC)c(C)s2)c(=O)[nH]c1=O	none (no result: CSC inhib, Calb FLC)
COCCCN=C1NN=C(c2cc(C)n(Cc3ccccc3Cl)c2C)CS1	Mdm2 MdmX PPI 78.7, PP1 inh 15.4 | Mdm2-MdmX conf 76.5 | Full FLuc ctr 79.8
CC1CCN(S(=O)(=O)c2ccc(S(=O)(=O)N3CCCC3)cc2)CC1	none
Cc1nnc(NC(=O)c2cccc(S(=O)(=O)N3CCN(C)CC3)c2)s1	none
CCC(=O)N1CCN(c2ccc(NC(=O)c3ccc([N+](=O)[O-])o3)cc2Cl)CC1	none (no result: CSC inhib, Mdm2 MdmX PPI, PP5 primary, PP1 inh, Beta cell apopt)
COc1ccc(-n2nc(C(=O)NCCCN3CCCC3=O)c3c4ccccc4n(C)c3c2=O)cc1Cl	none
CCOc1ccc(CNC(=O)Cn2nc(C)n3nc(-c4ccccc4)cc3c2=O)cc1	Mdm2 MdmX PPI 97 | Mdm2-MdmX conf inactive
CC1Cc2ccccc2N1c1ncnc2nc[nH]c12 (stereo not drawn)	Mdm2 MdmX PPI 53 | Mdm2-MdmX conf 49 | Full FLuc ctr 75
CNC(=O)c1ccc(NC(=O)c2cc(S(=O)(=O)N(C)C)ccc2N2CCCC2)cc1	none (no result: CSC inhib, Calb FLC)
Cc1ccc(C)c(N2CCN(C(=O)c3ccc(Cn4c(=O)[nH]c5ccccc5c4=O)cc3)CC2)c1	Mdm2 MdmX PPI 91 | Mdm2-MdmX conf 52 | Full FLuc ctr 47
C/C(=N\NC(=O)c1ccccc1O)c1ccc(Br)s1	none (no result: Beta cell apopt)
CC(C)c1nc2sc3c(NCc4ccco4)ncnc3c2c2c1COC(C)(C)C2	Mdm2 MdmX PPI 52.9 | Mdm2-MdmX conf inactive
COc1cc(C2C(C#N)=C(N)Oc3cc(N(C)C)ccc32)cc2c1OCO2 (stereo not drawn)	Mdm2 MdmX PPI 78 | Mdm2-MdmX conf 64 | Full FLuc ctr 112
O=C(CN1C(=O)c2ccccc2S1(=O)=O)c1ccccc1Cl	Mdm2 MdmX PPI 58 (no result: Beta cell apopt) | Mdm2-MdmX conf 55 | Full FLuc ctr 82
Cc1ccc(C(=O)NC2CCC(C)CC2)o1 (stereo not drawn)	none (no result: CSC inhib)
COc1cccc(N2CCN(C(=O)CC(NC(=O)c3ccccc3)c3ccccc3)CC2)c1 (stereo not drawn)	none (no result: CSC inhib, Calb FLC)
Cc1ccc(C(=O)NN2C(=O)CSC2=S)cc1	none
Cc1ccc(N2CCOCC2)c2c1C(=O)c1ccccc1C2=O	none (no result: Beta cell apopt)
O=C(CCSc1nc2ccccc2s1)N/N=C/c1c(O)ccc2ccccc12	CSC inhib 80, Mdm2 MdmX PPI 82, Beta cell apopt 85 | Mdm2-MdmX conf 82 | Full FLuc ctr inactive
C=C1C(=O)O[C@@H]2[C@H]3O[C@]3(C)CC/C=C(\C)CC[C@@H]12	Mdm2 MdmX PPI 68 (no result: Calb FLC) | Mdm2-MdmX conf 54 | Full FLuc ctr 62
c1ccc(Nc2nc(N3CCCCC3)nc(N3CCNCC3)n2)cc1	Mdm2 MdmX PPI 62 | Mdm2-MdmX conf inactive
COc1cc(/C=C(\C#N)C(=O)NC2CCCCC2C)ccc1OS(=O)(=O)c1ccc(C)cc1 (stereo not drawn)	CSC inhib 156.7, Mdm2 MdmX PPI 100.3 | Mdm2-MdmX conf inactive
O=C(O)c1ccc2c(c1)C1C=CCC1C(c1ccncc1)N2 (stereo not drawn)	none
NC(=O)c1ccc(Cn2c(C(=O)c3cc(Cl)c(N)c(Cl)c3)c3ccccc3[n+]2[O-])cc1	Mdm2 MdmX PPI 52.8 (no result: Calb FLC) | Mdm2-MdmX conf 52.1 | Full FLuc ctr 65.1
COC(=O)c1cc2c(=O)c3ccccc3oc2nc1/C=C/N(C)C	none (no result: Mdm2 MdmX PPI, PP5 primary, PP1 inh)
CCCCn1c(N)c(N(Cc2ccccc2OC)C(=O)C(C)Oc2ccc(Cl)cc2)c(=O)[nH]c1=O (stereo not drawn)	none
Cc1cc(C)n(-c2ccc(NC(=O)C3CCCCN3Cc3cccc4c3OCO4)cc2)n1 (stereo not drawn)	Mdm2 MdmX PPI 51.6 (no result: CSC inhib, PP5 primary, PP1 inh, Beta cell apopt) | Mdm2-MdmX conf 64.0 | Full FLuc ctr 74.8
O=C(N/N=C/c1c(O)ccc2ccccc12)c1[nH]ncc1Br	CSC inhib 107.6, Mdm2 MdmX PPI 64.6, Beta cell apopt 102.7 | Mdm2-MdmX conf 75.7 | Full FLuc ctr 40.5
COc1ccc(-c2cc(C(F)(F)F)c(C#N)c(SCC(=O)Nc3ccccc3C#N)n2)cc1	Mdm2 MdmX PPI 53.2 | Mdm2-MdmX conf inactive
c1cnc2ccc3ncccc3c2c1	none
COc1ccc(C(=O)/C=C/c2cccs2)c(OC(=O)N2CCOCC2)c1	none
COc1cccc(/C=N/NC(=O)c2nc(-c3ccccc3)cc(-c3ccccc3)n2)c1O	Mdm2 MdmX PPI 51, Calb FLC 114 | Mdm2-MdmX conf inactive
CCOc1cc2[nH]c(=O)n(CCC(=O)N3CCN(c4ccccc4OC)CC3)c(=O)c2cc1OCC	none
O=C(NC(=S)Nc1ccccc1[N+](=O)[O-])c1ccccc1	none
O=c1oc(-c2ccccc2F)nc2scc(-c3ccccc3)c12	Mdm2 MdmX PPI 53 | Mdm2-MdmX conf 50 | Full FLuc ctr 171
COCCNC(=O)COc1ccc(C)cc1C(=O)c1cc(C#N)c(=O)n(C2CC2)c1	none
CC(=O)c1ccc(NC(=O)Nc2ccc3c(c2)N(C)C(=O)CS3)cc1	Mdm2 MdmX PPI 69 | Mdm2-MdmX conf inactive
